Some test systems named below: HCT-15 colon; HT29 colon; SNB-75 CNS; SNB-19 CNS; U251 CNS; PC-3 prostate; SK-MEL-5 melanoma; UACC-62 melanoma; LOX IMVI melanoma; SK-MEL-28 melanoma; SK-MEL-2 melanoma; EKVX NSCLC; SN12C renal; UO-31 renal; TK-10 renal; ACHN renal; A498 renal; CCRF-CEM leukemia; MOLT-4 leukemia; CAKI-1 renal.
Common to all, as to experiment: NCI-60 one-dose screen, 48 h (100 = growth as untreated, 0 = no growth, -100 = all killed)
Holding throughout (details): 10 µM unless noted

Data on 8 molecules can be found in PubChem BioAssay (NCI).

This is part of a sample that, as a whole, favours compounds with a hit. Of some 83,000 tested, about 20% had one in any assay.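 Percent growth is the endpoint: 0 to 100 indicates growth inhibition (40 means 60% inhibition), 0 means no net growth, and negative values indicate cell death.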 A number with no mark means an inactive call. The source made the active and inactive calls. How the source made its calls: active means growth percent below 10; inactive means the rest.

Take `N#Cc1cnn2c(-c3ccc(Cl)cc3)nc(NCCc3ccccc3)nc12`: the growth was 103% in the experiment with HCT-15 colon; 80.7% in the experiment on HT29 colon; 78.8% in the experiment on SNB-75 CNS; 100% in the experiment with SNB-19 CNS; 97% in the experiment with U251 CNS; 73.7% with PC-3 prostate. Also, the growth in the experiment on SK-MEL-5 melanoma is 99.8%; with UACC-62 melanoma, 65.7%; with LOX IMVI melanoma, 84.9%; in the experiment on SK-MEL-28 melanoma it was 101%; with SK-MEL-2 melanoma, 89.1%; in the experiment with EKVX NSCLC, 87.3%. The growth in the experiment with SN12C renal was 99.6%; in the experiment on UO-31 renal it was 72.9%; in the experiment on TK-10 renal it was 102%; in the experiment on ACHN renal it was 94.2%; with A498 renal, 101%; in the experiment on CCRF-CEM leukemia, 96.4%. Further, the growth in the experiment with MOLT-4 leukemia is 74.2%.
`O=C(NC1CCOCC1)c1ccc2c(c1)CN(c1ncc(Cc3cccc(-n4cccn4)c3)s1)CC2`: the growth with HCT-15 colon was 79.3%; in the experiment with HT29 colon it was 72.8%; in the experiment with SNB-75 CNS, 91.5%; in the experiment on SNB-19 CNS, 95.7%; in the experiment on U251 CNS, 72.6%; in the experiment with PC-3 prostate, 58.7%. Moreover, the growth in the experiment with SK-MEL-5 melanoma was 31.5%; with UACC-62 melanoma it was 64.5%; in the experiment with LOX IMVI melanoma it was 63.8%; in the experiment with SK-MEL-28 melanoma, 88.3%; in the experiment on SK-MEL-2 melanoma, 54.9%; with EKVX NSCLC it was 53.5%. Besides, the growth was 82.1% in the experiment on SN12C renal; 64.4% in the experiment on UO-31 renal; 81.7% with TK-10 renal; 46.6% in the experiment with A498 renal; 52.1% in the experiment with CCRF-CEM leukemia; 40.3% in the experiment on MOLT-4 leukemia.
Take `CC(C)N(CCOC(=O)Nc1ccccc1Cl)C(C)C`: the growth in the experiment on HCT-15 colon is 108%; in the experiment on HT29 colon, 97.1%; in the experiment with SNB-75 CNS it was 107%; in the experiment with SNB-19 CNS, 98.6%; in the experiment on U251 CNS it was 98.8%; with PC-3 prostate, 74%. Moreover, the growth was 97.5% with SK-MEL-5 melanoma; 96.4% with UACC-62 melanoma; 101% in the experiment on LOX IMVI melanoma; 110% in the experiment with SK-MEL-28 melanoma; 104% with SK-MEL-2 melanoma; 99.7% in the experiment with EKVX NSCLC. For the same molecule, the growth in the experiment on SN12C renal was 99.1%; in the experiment with UO-31 renal it was 85.1%; with TK-10 renal, 108%; with A498 renal, 109%; with CCRF-CEM leukemia, 83.7%; in the experiment on MOLT-4 leukemia, 88.6%.
For the molecule `COc1cc(-c2cccc([N+](=O)[O-])c2)c(-c2nc(-c3ccccc3)c(-c3ccccc3)n2C2CC2)cc1OC`, the growth in the experiment on HCT-15 colon was 56%; in the experiment with HT29 colon, 44.5%; in the experiment with SNB-75 CNS, 67.7%; in the experiment with SNB-19 CNS, 80.4%; in the experiment with U251 CNS, 67.3%; in the experiment with PC-3 prostate it was 24%. The growth in the experiment on SK-MEL-5 melanoma is 52.5%; in the experiment with UACC-62 melanoma, 53.5%; with LOX IMVI melanoma, 60.1%; in the experiment with SK-MEL-28 melanoma it was 87.2%; with SK-MEL-2 melanoma, 57.6%; in the experiment with EKVX NSCLC, 57.2%. Also, the growth with SN12C renal was 75.1%; in the experiment with UO-31 renal, 37.7%; with TK-10 renal it was 66.2%; in the experiment with A498 renal, 77.6%; in the experiment with CCRF-CEM leukemia it was 48.1%; in the experiment on MOLT-4 leukemia it was 25.9%.
On to `CO/C(=C1/NC(=O)C(Cc2ccc(O)c(Br)c2)N(C)C(=O)C(C)NC(=O)CCC/C=C(\C)CCC(C)OC1=O)c1ccccc1` (stereo not drawn), for which the growth was 3.37% (active) with HCT-15 colon; 5.97% (active) in the experiment on HT29 colon; -94.2% (active) with SNB-75 CNS; -4.37% (active) in the experiment on SNB-19 CNS; -36.8% (active) in the experiment with U251 CNS; -9.06% (active) with PC-3 prostate. The growth in the experiment with SK-MEL-5 melanoma is -67.6% (active); with UACC-62 melanoma, 9.3% (active); with LOX IMVI melanoma it was -34.2% (active); in the experiment with SK-MEL-28 melanoma, -25.8% (active); in the experiment with SK-MEL-2 melanoma, -100% (active); in the experiment on EKVX NSCLC it was -25.3% (active). Moreover, the growth was 6.56% (active) in the experiment with SN12C renal; -84.9% (active) in the experiment on UO-31 renal; -83.2% (active) in the experiment with TK-10 renal; -34.7% (active) in the experiment with ACHN renal; -63.7% (active) in the experiment on A498 renal; 0.832% (active) with CCRF-CEM leukemia. Besides, the growth in the experiment with MOLT-4 leukemia is -12.2% (active).
Turning to `Cc1cc(-c2noc(C(F)(F)F)n2)ccc1N1CCN(c2cc(C(=O)N(C)C)no2)CC1`, the growth in the experiment on HCT-15 colon was 70.3%; in the experiment with HT29 colon, 78.3%; in the experiment with SNB-75 CNS, 73%; in the experiment on SNB-19 CNS, 64.1%; in the experiment on U251 CNS, 71.9%; in the experiment on PC-3 prostate it was 56.8%. Also, the growth with SK-MEL-5 melanoma was 2.91% (active); in the experiment with UACC-62 melanoma it was 62.1%; in the experiment on LOX IMVI melanoma, 62.4%; with SK-MEL-28 melanoma, 84.8%; in the experiment on SK-MEL-2 melanoma, 73%; in the experiment with EKVX NSCLC, 49.5%. For the same molecule, the growth in the experiment on SN12C renal was 83%; in the experiment with UO-31 renal, 62.7%; with TK-10 renal, 81.2%; in the experiment on ACHN renal it was 63.9%; in the experiment with CAKI-1 renal it was 67.7%; in the experiment on CCRF-CEM leukemia it was 65.3%. For the same molecule, the growth in the experiment on MOLT-4 leukemia was 71.5%.
As for `COc1cc2ccccc2cc1C(=O)NC(=S)Nc1ccc(-c2nc3ccccc3[nH]2)cc1`, the growth in the experiment on HCT-15 colon was 78.5%; in the experiment on HT29 colon it was 72.7%; in the experiment with SNB-75 CNS, 54.4%; in the experiment on SNB-19 CNS, 86.6%; in the experiment with U251 CNS, 75.2%; in the experiment with PC-3 prostate, 90.6%. The growth in the experiment with SK-MEL-5 melanoma was 42.5%; with UACC-62 melanoma it was 93%; with LOX IMVI melanoma it was 60.5%; with SK-MEL-28 melanoma, 90.1%; with SK-MEL-2 melanoma it was 105%; in the experiment on EKVX NSCLC it was 89.9%. Moreover, the growth in the experiment on SN12C renal is 83.4%; in the experiment on UO-31 renal, 89.8%; in the experiment on TK-10 renal, 83.4%; in the experiment with ACHN renal, 99.2%; with CAKI-1 renal, 90.7%; with CCRF-CEM leukemia it was 79.2%. Moreover, the growth in the experiment on MOLT-4 leukemia was 91.1%.
For the molecule `O=C1N(c2ccccc2)C(=S)N[C@]12[C@H](c1ccccc1)C1CCCN1[C@]21C(=O)NC2C=CC(Cl)=C[C@H]21` (stereo partly drawn), the growth was 100% in the experiment with HCT-15 colon; 82.6% with HT29 colon; 96.6% in the experiment with SNB-75 CNS; 101% in the experiment with SNB-19 CNS; 85% with U251 CNS; 47.8% with PC-3 prostate. Further, the growth was 93.1% in the experiment with SK-MEL-5 melanoma; 82.7% in the experiment on UACC-62 melanoma; 100% in the experiment with LOX IMVI melanoma; 117% in the experiment with SK-MEL-28 melanoma; 91% with SK-MEL-2 melanoma; 100% with EKVX NSCLC. The growth in the experiment on SN12C renal was 98%; in the experiment on UO-31 renal, 71.3%; in the experiment on TK-10 renal, 113%; in the experiment on A498 renal it was 107%; in the experiment on CCRF-CEM leukemia, 77.6%; in the experiment with MOLT-4 leukemia it was 79%.
